Rows were chosen to be rich in hits. Some 6.3% of all compounds tested hit in one or more screens of this group.
Mdm2 MdmX PPI = disrupts the human Mdm2-MdmX interaction. SaOS-2 split-luciferase Mdm2/MdmX complementation, luminescence. O15151+Q00987. hit rate 3% among 330,000. inhibition, % at 8 µM;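 active means inhibition of at least 50% at 8 µM in the primary screen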
Target sequence (O15151 whole entry, looked up): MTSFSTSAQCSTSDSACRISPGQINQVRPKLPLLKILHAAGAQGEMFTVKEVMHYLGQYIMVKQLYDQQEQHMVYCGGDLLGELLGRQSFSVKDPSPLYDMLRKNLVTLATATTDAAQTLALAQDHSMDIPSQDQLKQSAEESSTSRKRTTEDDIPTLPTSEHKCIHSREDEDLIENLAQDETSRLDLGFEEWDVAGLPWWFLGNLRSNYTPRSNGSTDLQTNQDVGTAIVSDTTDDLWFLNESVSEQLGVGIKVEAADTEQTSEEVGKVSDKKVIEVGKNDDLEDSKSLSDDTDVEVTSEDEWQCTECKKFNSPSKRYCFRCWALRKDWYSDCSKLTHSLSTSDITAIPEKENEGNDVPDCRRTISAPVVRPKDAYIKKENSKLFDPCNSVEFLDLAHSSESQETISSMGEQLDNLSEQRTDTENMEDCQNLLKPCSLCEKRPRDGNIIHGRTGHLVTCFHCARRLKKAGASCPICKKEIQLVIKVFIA
Target sequence (Q00987 whole entry, looked up): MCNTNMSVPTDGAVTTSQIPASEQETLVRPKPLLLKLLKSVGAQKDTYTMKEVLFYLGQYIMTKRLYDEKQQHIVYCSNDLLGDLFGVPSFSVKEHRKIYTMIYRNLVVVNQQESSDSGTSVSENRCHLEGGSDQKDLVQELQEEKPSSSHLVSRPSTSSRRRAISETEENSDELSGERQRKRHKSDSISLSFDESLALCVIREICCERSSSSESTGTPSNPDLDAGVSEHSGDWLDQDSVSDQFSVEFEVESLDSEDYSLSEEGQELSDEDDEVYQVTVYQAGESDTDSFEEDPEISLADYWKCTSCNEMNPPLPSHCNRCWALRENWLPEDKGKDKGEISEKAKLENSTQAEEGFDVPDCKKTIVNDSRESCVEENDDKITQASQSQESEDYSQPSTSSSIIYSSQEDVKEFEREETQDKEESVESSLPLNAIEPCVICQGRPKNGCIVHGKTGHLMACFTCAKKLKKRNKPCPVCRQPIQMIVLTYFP
MPTP inh = blocks calcium-induced mitochondrial swelling; isolated mouse mitochondria, Ca2+ swelling absorbance, 30 min; inhibition, % at 10 µM; hit rate 1.4% among 360,000; AID 602449;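 active means inhibition of 50% or more, scaled per plate between neutral and stimulator controls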
tim10-1 inh = growth inhibitors of tim10-1 mutant yeast; S. cerevisiae tim10-1 ts strain growth, BacTiter-Glo, 24 h; inhibition, % at 20 µM; hit rate 2.2% among 330,000; AID 463190;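 active means inhibition of at least 40%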;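 further: mutant grown at 25 °C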
tim23-1 inh = tim23-1 yeast growth inhibition | inhibition, % at 20 µM | hit rate 1.3% among 330,000 | S. cerevisiae tim23-1 growth, BacTiter-Glo luminescence, 24 h;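 active means growth inhibition of the mutant yeast at or above 50%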;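 further: temperature-sensitive mutant grown at 25 °C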
TIM10 inh = TIM10 yeast growth inhibition; inhibition, % at 10 µM; S. cerevisiae TIM10 strain growth, BacTiter-Glo luminescence, 24 h; hit rate 1.4% among 330,000;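 active means inhibition of 40% or more at the single tested concentration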;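 further: wild-type TIM10 isogenic control strain grown at permissive 25 °C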
Mdm2 MdmX conf = confirmation of human Mdm2/MdmX interaction inhibitors; shares compounds with Mdm2 MdmX PPI; Mdm2-MdmX binding, luminescent assay; inhibition, % at 8 µM; hit rate 55% among 10,000; AID 489028; in the data active means inhibition above about 40%
Full FLuc ctr = counter-screen for Mdm2/MdmX inhibitors: full-length luciferase | shares compounds with Mdm2 MdmX PPI | SaOS-2 full-length luciferase counterscreen, luminescence | hit rate 77% among 6,200 | inhibition, % at 8 µM | AID 504607;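 active means mean inhibition at 8 µM reaching about 37%, which flags the compound as non-specific, limit read from the data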;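 further: p53-null SaOS-2 cells with luciferase driven by a doxycycline-inducible promoter; compound on cells about two nights before reading with doxycycline added after day one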
Of the large screens only hits and unclear results are named; the others gave an inactive call (follow-up assays come after a bar, where shown).

O=C(Nc1nc(-c2ccccc2)cs1)c1ccc2c(c1)S(=O)(=O)c1ccccc1C2=O	Mdm2 MdmX PPI 73.9 | Mdm2 MdmX conf inactive
CC(=O)c1ccc(OCCCC(=O)NNC(=O)c2ccccn2)cc1	Mdm2 MdmX PPI 62.8 | Mdm2 MdmX conf inactive
CC1(C(=O)NS(=O)(=O)c2cccc(Cl)c2)CCN1C(=O)CCc1cccs1 (centres undefined)	none (no result: Mdm2 MdmX PPI, tim10-1 inh, tim23-1 inh, TIM10 inh)
NS(=O)(=O)c1ccc(CCNC(=O)CSc2nc3ccsc3c(=O)n2Cc2ccccn2)cc1	none (no result: Mdm2 MdmX PPI, tim10-1 inh, tim23-1 inh, TIM10 inh)
Cc1sc2ncnc(OCC(=O)Nc3ccc4c(c3)OCCO4)c2c1C	none
CC(C)CNS(=O)(=O)c1ccc(CCC(=O)N2CCN(Cc3ccc4c(c3)OCO4)CC2)cc1	none
CCOc1cc(NC(=O)c2ccccc2C)c(OCC)cc1NC(=O)C1=Cc2ccccc2OC1	Mdm2 MdmX PPI 62 | Mdm2 MdmX conf inactive
CCOC(=O)NC(=O)CSc1nc(C)cc(C(F)(F)F)c1C#N	Mdm2 MdmX PPI 58.9 | Mdm2 MdmX conf inactive
CC(=O)N1N=C(c2ccccc2)CC1c1cn(Cc2ccccc2)c2ccccc12 (centres undefined)	Mdm2 MdmX PPI 58.6 | Mdm2 MdmX conf 50.9 | Full FLuc ctr 46.8
COC1C(CO)OC(n2c3c(Cl)cccc3c3c4c(c5c6cccc(Cl)c6[nH]c5c32)C(=O)NC4=O)C(O)C1O (centres undefined)	none (no result: Mdm2 MdmX PPI, tim10-1 inh, tim23-1 inh, TIM10 inh)
COc1cc(/C=C(\C#N)C(=O)NCC2CCCO2)c([N+](=O)[O-])cc1OC (centres undefined)	none
Cc1ccc(/C=C2\SC(=S)N(CCCC(=O)Nc3ccc(O)cc3)C2=O)cc1	Mdm2 MdmX PPI 93.4 | Mdm2 MdmX conf 89.3 | Full FLuc ctr 47.5
COc1ccc(-c2nc(NC(=O)c3n[nH]c(=O)c4ccccc34)sc2C)cc1	Mdm2 MdmX PPI 68.9 | Mdm2 MdmX conf inactive
CCOc1ccc2nc(NC(=O)CC3Oc4ccccc4NC3=O)sc2c1 (centres undefined)	Mdm2 MdmX PPI 62.3 | Mdm2 MdmX conf inactive | Full FLuc ctr 63.4
Cc1ccc(NC(=O)c2cc3c(=O)oc4ccccc4c3s2)nc1	Mdm2 MdmX PPI 63.3 | Mdm2 MdmX conf inactive
NC(=O)CSc1nnc(-c2cccc(S(=O)(=O)N3CCOCC3)c2)n1C1CCCCCC1	none
O=c1[nH]c(=S)[nH]c2c1C(C1CCCCC1)OC(C1CCCCC1)C2 (centres undefined)	none (no result: Mdm2 MdmX PPI, tim10-1 inh, tim23-1 inh, TIM10 inh)
CC(NCc1ccc(OCc2ccc(Cl)cc2)cc1)C(O)c1ccccc1 (centres undefined)	Mdm2 MdmX PPI 100.4 | Mdm2 MdmX conf 60.1 | Full FLuc ctr 51.7
Cc1cccnc1NC(=O)c1cc2c(=O)oc3ccccc3c2s1	none
COc1cccc(S(=O)(=O)N(C)C[C@@H]2OCc3cnnn3CCCC(=O)N([C@@H](C)CO)C[C@@H]2C)c1	none (no result: Mdm2 MdmX PPI, tim10-1 inh, tim23-1 inh, TIM10 inh)
COc1ccc(C2CC=C(C(C)=O)CN2S(=O)(=O)c2ccc(Cl)cc2)cc1 (centres undefined)	none (no result: Mdm2 MdmX PPI, tim10-1 inh, tim23-1 inh, TIM10 inh)
NS(=O)(=O)c1ccc(N2N=C(c3ccccc3)CC2c2ccccc2Br)cc1 (centres undefined)	Mdm2 MdmX PPI 52.0 | Mdm2 MdmX conf inactive
CCN1CCN(c2cc(C)c3cc(NC(=O)c4ccc(OC)c(OC)c4)ccc3n2)CC1	none
Clc1ccc(-n2ncc3c(N4CCCCCC4)ncnc32)cc1	Mdm2 MdmX PPI 91 | Mdm2 MdmX conf 88 | Full FLuc ctr 98
Cn1c(=O)[nH]c(=O)c2c1nc(N1CCCC1)n2CCCSc1nc2ccccc2o1	none
CC1(c2nnnn2-c2ccc3c(c2)OCCO3)CCC(=O)N1C1CC1 (centres undefined)	none (no result: Mdm2 MdmX PPI, tim10-1 inh, tim23-1 inh, TIM10 inh)
Cc1ccc(/C=C2\SC(=S)N(CCC(=O)N3CCOCC3)C2=O)cc1	Mdm2 MdmX PPI 56.8 | Mdm2 MdmX conf inactive
COc1cc(/C=C/[N+](=O)[O-])ccc1OCc1cccc(C(=O)O)c1	Mdm2 MdmX PPI 55.2 (no result: MPTP inh) | Mdm2 MdmX conf 47.0 | Full FLuc ctr inactive
CCOc1cc(NC(=O)C2CC2)c(OCC)cc1NC(=O)c1cc(OC)c(OC)c(OC)c1	Mdm2 MdmX PPI 62.2 | Mdm2 MdmX conf inactive
CCCCN1C(=O)C(O)(CC(=O)c2c(C)n[nH]c2C)c2cc(Br)ccc21 (centres undefined)	none
C=CCCC(=O)Nc1nc(C)c(-c2csc(Nc3ccc(Cl)cc3Cl)n2)s1	Mdm2 MdmX PPI 54 | Mdm2 MdmX conf inactive
CC(C)C[C@H]1CNC(=O)C(=O)N1CC1CCN(CCc2ccc(-c3ccccc3)cc2)CC1	none (no result: Mdm2 MdmX PPI, tim10-1 inh, tim23-1 inh, TIM10 inh)
COc1cc(-c2noc(C)c2C#CC2(O)CCCCC2)cc(OC)c1OC	Mdm2 MdmX PPI 61 | Mdm2 MdmX conf 43 | Full FLuc ctr 84
COc1cc(OC)cc(C(=O)NNC(=O)c2ccc3ccccc3n2)c1	Mdm2 MdmX PPI 54.7 | Mdm2 MdmX conf 68.5 | Full FLuc ctr 46.4
COc1ccc(C2CC(c3ccc(Cl)cc3)=NN2c2ccc(S(N)(=O)=O)cc2)cc1 (centres undefined)	Mdm2 MdmX PPI 86.8 | Mdm2 MdmX conf inactive
O=C(CCCN1C(=O)S/C(=C\C=C\c2ccccc2)C1=O)Nc1ccc(O)cc1	Mdm2 MdmX PPI 53.3 | Mdm2 MdmX conf inactive
CCOC(=O)c1c(NC(N)=O)sc(C)c1C	none
Oc1ccc(NC(=S)N=Nc2c(O)[nH]c3ccc(Br)cc23)cc1	Mdm2 MdmX PPI 69.8 | Mdm2 MdmX conf 73.5 | Full FLuc ctr 42.4
CN1CCN(C2CN(CCc3ccccc3)S(=O)(=O)C2)CC1 (centres undefined)	none (no result: Mdm2 MdmX PPI, tim10-1 inh, tim23-1 inh, TIM10 inh)
Cc1nc2c(-c3ccc(F)cc3)cnn2c(N)c1-c1ccc(F)cc1	Mdm2 MdmX PPI 60.5 | Mdm2 MdmX conf 47.0 | Full FLuc ctr 143.8
O=C(CCN1C(=O)/C(=C/c2ccccc2)SC1=S)N[C@@H](CO)Cc1ccccc1	Mdm2 MdmX PPI 89 | Mdm2 MdmX conf 72 | Full FLuc ctr 50
NC(=S)N/N=C/c1ccc(-c2ccccc2)o1	none
CCn1nccc1NC(=O)c1csc([C@@H]2C[C@H](O)[C@@H](CO)O2)n1	none (no result: Mdm2 MdmX PPI, tim10-1 inh, tim23-1 inh, TIM10 inh)
COc1c(C)cc(C(O)c2ncc(-c3ccccc3)[nH]2)cc1C (centres undefined)	none (no result: Mdm2 MdmX PPI, tim10-1 inh, tim23-1 inh, TIM10 inh)
CSc1ncnc2c1ncn2CCCNCc1ccc2c(c1)OCO2	none (no result: Mdm2 MdmX PPI, tim10-1 inh, tim23-1 inh, TIM10 inh)
COc1cc(NC(=O)CN2C(=O)NC(CC(C)C)C2=O)cc(OC)c1OC (centres undefined)	none
O=C(Nc1ccc2c(c1)OCCO2)Nc1ccc2c(c1)OCO2	none
COc1ccc(S(=O)(=O)Nc2cccc3ccc(O)cc23)cc1	Mdm2 MdmX PPI 60.1 | Mdm2 MdmX conf 57.2 | Full FLuc ctr 52.1
CCOC(=O)c1c(NC(=S)NC(=O)c2cnn(CC)c2)sc2c1CCC(C)C2 (centres undefined)	Mdm2 MdmX PPI 54.1 | Mdm2 MdmX conf inactive
O=C(NCc1ccccc1)C1=C[C@@H](c2csc3ccccc23)C[C@@H](OCc2ccc(CO)cc2)O1	Mdm2 MdmX PPI 72 | Mdm2 MdmX conf inactive
COc1ccc(-c2oc(=O)c3cc(OC)c(OC)cc3c2C#CC2(O)CCCCC2)cc1	none
CCOC(=O)c1sc(=NC(=O)c2ccc(F)cc2)n(C)c1C	none
